An excerpt weighted towards active compounds, which were near 19% of everything screened.
SARS PLP yeast: inhibitors of SARS-CoV papain-like protease in yeast. Potency, µM (series often up to 32.9 µM), most hits filed as activators. AID 485353. S. cerevisiae expressing SARS-CoV PLpro, growth rescue. actives 0.19% (n = 330,000); calls by dose curve; also: nearly all actives have a fitted effect of over 55% in size
Pf growth 48h: inhibits P. falciparum growth in the first generation, 48 h; P. falciparum luciferase growth in erythrocytes, 48 h; Potency, µM (titrated, usually from 28.7 µM), usual class: inhibitors; actives 5.9% (n = 310,000)
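Growth was read as firefly luciferase luminescence after a 48 h, 37 C, 5% CO2 exposure of compounds to reporter-bearing P. falciparum cultures (0.1% parasitemia, 2% hematocrit final) in Albumax-supplemented RPMI 1640.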
AMA1 RON2 block: inhibitors of Plasmodium falciparum AMA1-RON2 interaction | AlphaScreen AMA1-biotinylated RON2 peptide binding | Potency, µM (titrated, usually from 58.2 µM), usual class: inhibitors | actives 0.2% (n = 360,000) | AID 720542; also: nearly all actives have a fitted effect of over 45% in size
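AMA1 (3D7) with his tag at 25 nM final met compounds first, then biotinylated RON2 peptide at 25 nM; detection used donor plus acceptor beads, 10 µg/mL apiece, read by AlphaScreen after 30 min at room temperature.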
Pf growth 96h: inhibits malaria parasite growth, 96 h; P. falciparum luciferase reporter growth, 96 h; Potency, µM (highest dose often 28.7 µM), usual class: inhibitors; actives 6.9% (n = 320,000); AID 504834
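Delayed-death screen, second-generation endpoint: infected erythrocytes, 2% hematocrit, 0.05% parasitemia final; 96 hours at 37 C, 5% CO2; luciferase detection reagent; luminescence decrease equals reduced growth.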
Shiga toxin inh: inhibitors of Shiga toxin in Vero cells; Vero cells, Shiga toxin protein synthesis inhibition reporter; inhibition, % at 38.7 µM; actives 9.2% (n = 290,000); AID 2315; in the data active = inhibition mostly above about 28%, no sharp cut-off; inactive = mostly below about 43%
CHX counter: counter-screen hit for Shiga toxin inhibitors, cycloheximide | max response, % | actives 12% (n = 300,000) | cell reporter, cycloheximide protein synthesis inhibition counterscreen; in the data active = max response mostly above about 13%, no sharp cut-off; inactive = mostly below about 14%; also: read at 38.3 µM for the half of the compounds with a filed dose
Hits are given with their value; . = inactive; ? = inconclusive; / = no result given; ! = not confirmed by another sample; [ ] = dose if it differs, or a comment. Unless noted, calls follow the shape of the dose curve; as a rule, active = well fitted curve in the direction sought with a large enough effect; inconclusive = small, poorly fitted or top-dose-only effect, or another doubt; inactive = no such curve, though single readings can be large; an effect the other way counts as inactive or inconclusive.

SMILES	SARS PLP yeast	Pf growth 48h	AMA1 RON2 block	Pf growth 96h	Shiga toxin inh	CHX counter
CCCC[C@H](CN[C@@H](CNC)[C@H](C)CC)NCCC12CCC(CC1)C2	.	?	.	2.62µM	.	.
COc1ccc(S(=O)(=O)N2CCOCC2)cc1NC(=O)CN1CCN(C)CC1	/	.	.	.	/	/
O=C(/C=C/NCc1cccnc1)c1ccc(-c2ccccc2)cc1	.	.	.	.	91	33
C=C(Br)Cn1c(CCC)nc2ccccc21	.	.	.	10µM	.	.
COCCN(C(=O)Cc1ccc(OC)c(OC)c1)c1nc(-c2cc(OC)ccc2OC)cs1	.	?	.	.	.	.
C/C(=N\NC(=O)c1ccccc1N)c1ccc(NC(=O)Cc2ccccc2)cc1	.	9.3µM	.	.	65	36
Oc1cccc(Nc2ncnc3c2oc2ccccc23)c1	.	.	.	.	93.2	50.1
Cc1ncc(CN2CCCC(C(=O)Nc3ccc(-c4cccc(F)c4)cc3)C2)n1C (stereo not drawn)	.	15µM	.	.	.	.
CCOC(=O)Nc1ccc2c(c1)N(C(=O)OCCN(C)C)c1ccccc1CC2	.	.	.	1.47µM!	.	.
COc1ccc(N(CC(=O)Nc2cccc(N(C)S(C)(=O)=O)c2)S(C)(=O)=O)cc1OC	.	.	.	/	.	.
CCOC(=O)C1CCN(C(=O)CCN2C(=O)C3C4C=CC(C4)C3C2=O)CC1 (stereo not drawn)	.	.	.	5.2µM	.	.
O=C(C1CCN(C2CCN(Cc3ccc4c(c3)CCO4)CC2)CC1)N1CCOCC1	.	.	.	12µM	.	.
N#CC(C(=O)NC1CCCCC1)=C1CCCCCC1	.	.	.	.	.	.
O=C1/C(=C\c2cccs2)N=C(c2cccs2)N1Nc1ccccc1	.	.	.	/	.	.
CN(N)c1ccc2c(C(F)(F)F)cc(C(F)(F)F)nc2n1	.	.	.	.	.	.
COc1cc(C#Cc2c(-c3cncn3C)n(C)c3ccc(-c4ccc5[nH]ccc5c4)cc23)cc(OC)c1	.	1.47µM	.	0.828µM	/	/
COc1ccc(CC(=O)N2CCC(Nc3nc4ccccc4n3Cc3ccc(F)cc3)CC2)cc1	.	4.15µM	.	9.28µM	.	.
CCOC(=O)C1=C(COC(=O)/C=C/c2cc(OC)c(OC)c(OC)c2)NC(=O)NC1C (stereo not drawn)	.	.	.	?	.	.
Cc1ccc2nc(-c3cccc(SC4CCCCC4)c3)c(NCc3ccccc3)n2c1	.	/	.	/	/	/
COc1ccc(N(C)S(=O)(=O)c2cccc(C(=O)N(C)Cc3ccc(C)o3)c2)cc1	.	?	.	.	.	.
COc1ccc(Nc2nc(-c3ccc(OC)cc3)c(CCC(=O)O)s2)cc1	.	.	.	.	.	.
COc1cc(S(=O)(=O)N2CCOCC2)ccc1NC(=O)COC(=O)CC12CC3CC(CC(C3)C1)C2	.	/	.	8.3µM	.	.
CCN(CC)CCCN(C(=O)c1ccco1)c1nc(-c2ccc(C)cc2)cs1	.	?	.	.	.	.
CCOC(=O)c1c(CN2CCN(C)CC2)n(C)c2cc(Br)c(OC)cc12	.	15µM	.	.	.	.
COc1ccc(C2=Nn3c(nnc3-c3ccccc3)SC2)cc1OC	.	/	.	.	.	.
SMILES	SARS PLP yeast	Pf growth 48h	AMA1 RON2 block	Pf growth 96h	Shiga toxin inh	CHX counter
Cc1occc1C(=O)Nc1sc2c(c1C(N)=O)CCC(C(C)(C)C)C2 (stereo not drawn)	.	/	.	.	.	.
CCCCCC[n+]1c(-c2ccc(Cl)cc2Cl)csc1Nc1ccccc1	.	1.2µM	.[2.32 µM]	?	.	.
CCCCNC(=O)c1c(N)[nH]c(C(=O)c2ccccc2)c1-c1ccc(Cl)cc1	/	/	.	/	/	/
CN(C)CCc1cc2c(c3c1ccc1ccccc13)OCO2	?	?	.	.	.	.
C(=N\n1cnnc1)/c1cccc(OCCOc2ccccc2)c1	.	.	.	.	94.3	20.5
O=C(CCn1cccc1)NCc1ccccc1	.	.	.	8.28µM	.	.
CCN(CC)S(=O)(=O)c1ccc(N/N=C(\C)c2cccnc2)nc1	.	.	.	.	.	.
CC(C)(C)NC[C@H](O)COc1cccc2c1CCCC2=O	/	.	.	.	/	/
COc1cccc(S(=O)(=O)Nc2ccc3c(c2)C(=O)N(C)C[C@H](OC)[C@H](C)CN[C@@H](C)CO3)c1	/	/	.	/	/	/
CCSc1nc2c(c(-c3ccc(C)o3)c1C#N)CCCC2	.	.	.	.	.	.
CN1CCN(c2ccc(C(F)(F)F)cc2NC(=O)Nc2ccccc2)CC1	.	/	.	1.5µM	.	.
CCNC(=O)NC(=O)COC(=O)c1ccccc1SCC(=O)NC(=O)NCC	.	.	.	?	.	62.6
Cc1ccc(Nc2nnc(SCC(=O)Nc3cccc(S(=O)(=O)NC4=NCCCCC4)c3)s2)cc1	.	.	.[11.6 µM]	?	.	15
COc1ccc(C(=O)N/N=C(\C)CC(=O)Nc2cccc(C(F)(F)F)c2)cc1	.	.	.	.	81.5	39.0
C=CC[C@H](CC(=O)NCCO)C(=O)NCCOC(=O)[C@@H](CC=C)Cc1ccc(F)cc1	.	/	.	/	/	/
O=C(CCCCCN1C(=O)CCC1=O)Nc1ccc2c(c1)OCO2	.	.	.	.	.	.
CC1(C2CC(C(F)(F)F)n3nc(C(=O)O)cc3N2)CC1 (stereo not drawn)	.	.	.	.	.	.
CC(C)(C)c1ccc(/C=N/NC(=O)c2ccccn2)cc1	.	.	.	?	42.3	38.3
COc1cc(Cn2c(N)c(C#N)c3nc4ccccc4nc32)cc(OC)c1	.	?	.	2.3µM	.	.
COc1ccc(Nc2ncc(C(=O)N3CCC4(CC3)OCCO4)c3ccccc23)cc1	.	.	.	.	.	.
CN1CCc2nc3sc(C(=O)NC(C)(C)C)c(N)c3cc2C1	.	.	.	?	.	.
Cc1ccc(NC(=O)CCn2cnc3cc(C)c(C)cc32)cc1	.	?	.	?	.	.
CCN(CC#CCC1(O)c2ccccc2-c2ccccc21)C(C)C	.	?	.	.	.	.
CC(C)Oc1ccc(S(=O)(=O)N2CCOCC2)cc1NC(=O)CC1CCCC1	.	9.3µM	.	8.3µM	/	/
Cc1csc(N)n1	.	.	.	.	.	.
C=CCN(Cc1ccc(Cl)s1)C(=O)c1cc(S(=O)(=O)N2CCOCC2)ccc1F	.	13µM	.	?	/	/
COCCn1c(SCC(=O)NC2CC2)nnc1-c1ccc(Cl)cc1	.	.	.	.	/	/
